Sampled rows, rich in hits. Any-hit rate of the full collection: about 3.5%.
FBW7 activator: activators of human E3 ligase FBW7; normalized activity (activation), % at 26.1 µM; AID 1259310; Q969H0; AlphaScreen FBW7–phospho-cyclin E peptide binding, activator screen; hit rate 0.13% among 650,000; in the data active = normalized activity above about 1.9%;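 note: purified mutant Fbw7 with reduced substrate affinity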
GPR151 ag: activates the human receptor GPR151; PathHunter beta-arrestin GPR151 cells, luminescence; activation, % at 11.2 µM; hit rate 1% among 650,000; AID 1508602; in the data active = activation above about 4.9%
MITF inh: blocks human microphthalmia-associated transcription factor | AID 1259374 | inhibition, % at 2.6 µM | hit rate 0.91% among 650,000 | AlphaScreen MITF homodimerization, bead proximity signal; in the data active = inhibition above about 50%
TEAD-YAP block: TEAD-YAP interaction inhibition; HEK-TIYL cells, TEAD-Gal4/YAP UAS-luciferase luminescence; inhibition, % at 9.12 µM; hit rate 1.4% among 640,000; in the data active = inhibition above about 32%
GPR151 conf act: human GPR151 activation, confirmation screen | GPR151 PathHunter beta-arrestin cells, luminescence, 90 min; % of EA-reagent control over plate median | AID 1508609 | shares compounds with GPR151 ag | activation, % at 11.2 µM | 6,700 tested, under 10 active;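 active = mean percent activation across replicates above the confirmation screen cutoff of 4.91%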
GPR119 counter: counter-screen for GPR151 activators: effect on human GPR119 | hit rate 0.3% among 6,700 | GPR119 PathHunter beta-arrestin cells, luminescence, 90 min; 0 = compound-well median, 100 = enzyme-acceptor control | shares compounds with GPR151 ag | activation, % at 11.2 µM | AID 1508611;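 active = mean percent activation in the counterscreen above 29.09%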;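 note: counterscreen on off-target GPR119 to flag nonselective hits from the GPR151 activator screen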
Numbers stand for hits.

`CCOC(=O)CSc1nc2sc3c(c2c(=O)n1-c1ccccc1)CCCC3` gave FBW7 activator inactive, GPR151 ag inactive, MITF inh inactive and TEAD-YAP block inactive.
`O=C(c1cc(Cl)ccc1[N+](=O)[O-])N1CCN(c2ncccn2)CC1` gave FBW7 activator inactive, GPR151 ag 8.3, MITF inh inactive, TEAD-YAP block inactive, GPR151 conf act inactive and GPR119 counter inactive.
For COc1ccc(Cc2nn3c(-c4ccc(C)cc4)nnc3s2)cc1 the results were FBW7 activator inactive, GPR151 ag 6.4, MITF inh inactive, TEAD-YAP block inactive, GPR151 conf act inactive and GPR119 counter inactive.
Screening Cc1ccc(CS(=O)Cc2ccc(C(=O)N3CCN(c4ccccc4)CC3)o2)cc1 (stereo not given) returned FBW7 activator inactive, GPR151 ag inactive, MITF inh inactive and TEAD-YAP block inactive.
`CCOC(=O)N1CCN(C(=O)CNC(=O)c2nn(-c3ccc(OC)cc3OC)c(=O)c3ccccc23)CC1` gave FBW7 activator inactive, GPR151 ag 5.3, MITF inh inactive, TEAD-YAP block inactive, GPR151 conf act inactive and GPR119 counter inactive.
CCc1cccc(C)c1NC(=O)CSc1ncn[nH]1 was read as FBW7 activator inactive, GPR151 ag 7.4, MITF inh inactive, TEAD-YAP block inactive, GPR151 conf act inactive and GPR119 counter inactive.
CCCc1ccc(C(=O)N2CCn3c(CO)nnc3C2)o1 was read as FBW7 activator inactive, GPR151 ag inactive, MITF inh inactive and TEAD-YAP block inactive.
Screening Cc1ccccc1-n1c2nc(=O)[nH]c(=O)c-2cc2c(Cl)cccc21 returned FBW7 activator inactive, GPR151 ag 8.3, MITF inh inactive, TEAD-YAP block inactive, GPR151 conf act inactive and GPR119 counter inactive.
`COc1ccc(/C=C(\NC(=O)c2ccccc2)C(=O)NN)c(OC)c1` gave FBW7 activator inactive, GPR151 ag inactive, MITF inh inactive and TEAD-YAP block inactive.
For O=C(N/N=C/c1ccccc1Br)c1cccc2cc[nH]c12 the results were FBW7 activator inactive, GPR151 ag inactive, MITF inh inactive and TEAD-YAP block inactive.
Screening C/C(=N/NC(=O)c1cc(O)cc(O)c1)c1ccco1 returned FBW7 activator inactive, GPR151 ag inactive, MITF inh inactive and TEAD-YAP block inactive.
Screening CC(=O)Nc1ccc(N(C)S(C)(=O)=O)cc1 returned FBW7 activator inactive, GPR151 ag 9.3, MITF inh inactive, TEAD-YAP block inactive, GPR151 conf act inactive and GPR119 counter inactive.
`Cc1ccc(C)c2[nH]c(=O)c(CCNS(=O)(=O)c3ccc([N+](=O)[O-])cc3)cc12` gave FBW7 activator inactive, GPR151 ag inactive, MITF inh inactive and TEAD-YAP block inactive.
`Fc1ccccc1Cc1nnc2n1N=C(c1ccccc1)CS2` gave FBW7 activator inactive, GPR151 ag inactive, MITF inh inactive and TEAD-YAP block inactive.
Screening CC(=O)c1ccc(Nc2nc3ccccc3n3c(C)nnc23)cc1 returned FBW7 activator inactive, GPR151 ag 7.3, MITF inh inactive, TEAD-YAP block inactive, GPR151 conf act inactive and GPR119 counter inactive.
Screening Fc1ccc(CNCc2ccc(Cl)cc2)cc1 returned FBW7 activator inactive, GPR151 ag inactive, MITF inh inactive and TEAD-YAP block inactive.
Screening CCC(Sc1nc2cc3c(cc2c(=O)n1CCCCCC(=O)NCc1ccc(OC)cc1)OCO3)C(=O)NCc1ccco1 (stereo not given) returned FBW7 activator inactive, GPR151 ag 5.0, MITF inh inactive, TEAD-YAP block inactive, GPR151 conf act inactive and GPR119 counter inactive.
For Cc1cc(F)ccc1S(=O)(=O)NCC1(O)CCCC1 the results were FBW7 activator inactive, GPR151 ag inactive, MITF inh inactive and TEAD-YAP block inactive.
`COc1ccc(-c2nnc(SCc3nc4ccccc4[nH]3)n2-c2ccccc2)cc1OC` gave FBW7 activator inactive, GPR151 ag 5.0, MITF inh inactive, TEAD-YAP block inactive, GPR151 conf act inactive and GPR119 counter inactive.
`CN1CSC2=C(C#N)C(c3cccc(OCc4ccccc4)c3)CC(=O)N2C1` (stereo not given) gave FBW7 activator inactive, GPR151 ag 8.7, MITF inh inactive, TEAD-YAP block inactive, GPR151 conf act inactive and GPR119 counter inactive.
For O=C(CSc1ccc2nnc(-c3cccnc3)n2n1)Nc1ccc([N+](=O)[O-])cc1 the results were FBW7 activator inactive, GPR151 ag inactive, MITF inh inactive and TEAD-YAP block inactive.
`CN(C)S(=O)(=O)c1ccc(C(=O)OCc2nc3ccccc3s2)cc1` gave FBW7 activator inactive, GPR151 ag 6.9, MITF inh inactive, TEAD-YAP block inactive, GPR151 conf act inactive and GPR119 counter inactive.
Screening CCOC(=O)C1CCN(C(=O)Cc2c(C(=O)O)[nH]c3ccc(Cl)cc23)CC1 returned FBW7 activator inactive, GPR151 ag 5.3, MITF inh inactive, TEAD-YAP block inactive, GPR151 conf act inactive and GPR119 counter inactive.
O=S(=O)(CCN1CCc2ccccc2C1)c1ccc(Br)cc1 was read as FBW7 activator inactive, GPR151 ag inactive, MITF inh inactive and TEAD-YAP block inactive.
COc1cc(C)nc(N2CCC(C(N)=O)CC2)n1 was read as FBW7 activator inactive, GPR151 ag 5.2, MITF inh inactive, TEAD-YAP block inactive, GPR151 conf act inactive and GPR119 counter inactive.
For CCOC(=O)c1ccccc1NC(=O)CN(c1ccc(F)c(Cl)c1)S(C)(=O)=O the results were FBW7 activator inactive, GPR151 ag 5.2, MITF inh inactive, TEAD-YAP block inactive, GPR151 conf act inactive and GPR119 counter inactive.
Screening COc1cccc(C2C(C(=O)Nc3ccccc3)=C(C)N=c3s/c(=C\c4ccc(N(C)C)cc4)c(=O)n32)c1 (stereo not given) returned FBW7 activator inactive, GPR151 ag inactive, MITF inh inactive and TEAD-YAP block inactive.
`CC(C)CNC(=O)c1ccc2c(c1)CC(C(=O)Nc1ccc(-c3cn[nH]c3)cc1OCCN(C)C)CO2` (stereo not given) gave FBW7 activator inactive, GPR151 ag inactive, MITF inh inactive and TEAD-YAP block inactive.
For Cc1cccc(N2CCN(C(=O)c3ccccc3)CC2)c1C the results were FBW7 activator inactive, GPR151 ag inactive, MITF inh inactive and TEAD-YAP block inactive.

Screens as filed in PubChem BioAssay.
